# Results taken from PubChem BioAssay.
# How the values were obtained:
# [1] = tested on: Human papillomavirus type 1a protein E7 (residues 44-93); experiment: HPV1a E7 fragment binders on microarrays, primary screen, biochemical, small-molecule microarray, residues 44-93, 635 nm fluorescence (AID 1108); conditions: small-molecule microarray binding, fluorescence 635 nm; higher = more signal;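 also: E7 fragment applied at 1 µg/mL in TBST for 1 h at 4 C; score combines spot fluorescence with its signal to noise ratio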
# [2] = modulators of HCV replicon luciferase signal, primary screen, HCV replication inhibitor project, Huh7 cells, luciferase reporter (AID 1109); conditions: 48 h, higher = more signal;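 also: huh7 hepatoma cells harbouring a luciferase neomycin HCV replicon reporter; luciferase luminescence as measure of HCV replicon replication; test concentration not given here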
# [3] = target: Left-right determination factor 2 (Homo sapiens) (UniProt O00292); experiment: LEFTY2 binders on small-molecule microarrays, primary screen, biochemical, small-molecule microarray, 635 nm fluorescence scan (AID 1110); conditions: LEFTY2 binding, higher = more signal
# [4] = target: Calmodulin-1 (Homo sapiens) (UniProt P0DP23); experiment: CALM1 binders on microarrays, EGTA buffer, profiling panel, biochemical, small-molecule microarray, Cy5-labelled CALM1 (AID 1111); conditions: Cy5-CALM1 binding fluorescence, higher = more signal;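 also: labelled calmodulin applied in Tris saline Tween buffer holding calcium plus EGTA and DTT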
# [5] = target: Calmodulin-1 (Homo sapiens) (UniProt P0DP23); experiment: calcium-bound CALM1 binders on microarrays, profiling panel, artefact control for SMM control-protein annotation, biochemical, small-molecule microarray, Cy5-labelled CALM1, plus calcium (AID 1112); conditions: Cy5-CALM1 binding fluorescence, higher = more signal;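 also: score merges spot fluorescence with signal to noise from triplicate slides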
# [6] = small-molecule microarray binders of probe aWnt5a, primary screen, biochemical, biotinylated probe, 635/667 nm fluorescence (AID 1113); conditions: higher = more signal;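 also: score merges 667 nm fluorescence intensity with signal-to-noise per printed feature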
# [7] = small-molecule microarray binders of probe aShh, primary screen, biochemical, biotinylated probe, 635/667 nm fluorescence (AID 1114); conditions: higher = more signal;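 also: probe is biotin-labelled aShh protein from a stem cell growth factor screen; measures binding of labelled protein to compounds printed on the slide; score merges feature fluorescence at 667 nm with signal-to-noise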
# [8] = small-molecule microarray binders of probe aNog, primary screen, biochemical, biotinylated probe, 635/667 nm fluorescence (AID 1115); conditions: higher = more signal;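 also: probe is biotinylated aNog protein used at 0.15 µg/mL for 1 h at 4 C; z-score combines 667 nm fluorescence of each spot with its signal to noise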
# [9] = target: Torsin-1A-interacting protein 1 (Homo sapiens) (UniProt Q5JTV8); experiment: LAP1 binders from COS7 cell lysate, primary screen, small-molecule microarray, 635/667 nm fluorescence (AID 1116); conditions: COS7-hLAP1 lysate binding, 635 nm fluorescence, higher = more signal
# [10] = target: Alpha-bungarotoxin (Bungarus multicinctus) (UniProt P60615); experiment: alpha-bungarotoxin binders on microarray, profiling panel, artefact control for SMM control protein annotation, biochemical, small-molecule microarray, Alexa647 label, 635/667 nm fluorescence (AID 1117); conditions: alpha-BTX-A647 binding fluorescence, higher = more signal
# Chain of Alpha-bungarotoxin (Bungarus multicinctus) (P60615 whole entry, looked up): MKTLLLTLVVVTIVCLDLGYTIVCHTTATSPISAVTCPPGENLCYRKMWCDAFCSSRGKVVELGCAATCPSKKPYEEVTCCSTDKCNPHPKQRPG
# Chain of Torsin-1A-interacting protein 1 (Homo sapiens) (Q5JTV8 whole entry, looked up): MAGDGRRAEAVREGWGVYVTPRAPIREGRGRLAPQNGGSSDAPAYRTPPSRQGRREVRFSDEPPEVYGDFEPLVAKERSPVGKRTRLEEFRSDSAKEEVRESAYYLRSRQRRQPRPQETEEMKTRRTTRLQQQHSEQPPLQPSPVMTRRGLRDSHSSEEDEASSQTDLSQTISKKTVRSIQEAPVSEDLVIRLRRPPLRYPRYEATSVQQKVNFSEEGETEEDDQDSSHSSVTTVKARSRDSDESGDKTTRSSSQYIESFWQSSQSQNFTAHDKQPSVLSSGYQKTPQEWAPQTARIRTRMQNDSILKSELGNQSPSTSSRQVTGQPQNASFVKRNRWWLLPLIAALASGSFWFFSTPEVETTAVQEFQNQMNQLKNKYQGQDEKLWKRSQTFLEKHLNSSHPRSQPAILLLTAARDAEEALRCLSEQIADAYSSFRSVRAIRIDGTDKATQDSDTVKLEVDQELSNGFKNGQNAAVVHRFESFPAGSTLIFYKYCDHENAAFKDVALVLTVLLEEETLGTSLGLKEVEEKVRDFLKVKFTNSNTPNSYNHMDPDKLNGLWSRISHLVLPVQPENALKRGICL
# Chain of Left-right determination factor 2 (Homo sapiens) (O00292 whole entry, looked up): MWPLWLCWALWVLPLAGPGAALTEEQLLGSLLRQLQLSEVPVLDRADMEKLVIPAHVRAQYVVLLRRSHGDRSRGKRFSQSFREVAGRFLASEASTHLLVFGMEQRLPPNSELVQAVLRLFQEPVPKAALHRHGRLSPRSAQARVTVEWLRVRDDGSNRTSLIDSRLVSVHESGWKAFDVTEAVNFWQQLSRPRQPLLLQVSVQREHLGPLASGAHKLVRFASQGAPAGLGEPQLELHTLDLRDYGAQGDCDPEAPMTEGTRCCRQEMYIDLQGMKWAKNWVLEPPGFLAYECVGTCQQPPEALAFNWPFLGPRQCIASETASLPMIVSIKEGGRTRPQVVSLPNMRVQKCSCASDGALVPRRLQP
Structure (SMILES),composite z-score [1],z-score [2],composite z-score [3],composite z-score [4],composite z-score [5],composite z-score [6],composite z-score [7],composite z-score [8],composite z-score [9],composite z-score [10]
C=C(C)C(=O)OCC1CN2[C@@H](CC[C@@H](C)[C@@H]2c2ccc(Br)cc2)C(=O)O1 (stereo not given in full),0.0141,0.159,0.501,-0.15,-0.566,-0.199,-0.229,0.184,0.522,0.499
COC(=O)[C@H](C)NC(=O)CCC1CC(OC(=O)NCCc2ccc(F)cc2)CC2(CCCC(COC(=O)NCc3cccc(C(F)(F)F)c3)O2)O1 (stereo not given in full),0.518,-0.377,0.749,-0.0669,-0.23,-0.146,-0.59,-0.302,0.322,-0.131
COC(=O)CC=C[C@@H](C)[C@@H](C=NOC(C)CN1CCCc2nc(C)c(C)cc21)OC (stereo not given in full),0.633,-0.256,0.517,0.539,-0.733,0.133,-0.223,-0.291,0.106,1.43
CCCNC(=O)OC[C@H]1O[C@H](CCON=C(C)C)C=C[C@@H]1Oc1ccc(OC)cc1,-0.599,-1.12,-0.143,0.608,0.304,-0.0887,-0.282,-0.0927,0.587,-0.132
CC(C)=CCCC(C)=CCON=C1C[C@@H](O)[C@@H](O)[C@@H]2[C@@H]3C(=O)N(Cc4ccccc4)C(=O)[C@@H]3CC[C@@H]12,0.209,0.45,1.08,-0.488,-1.32,-0.154,-0.214,-0.0709,0.712,0.398
C[C@H]1CC[C@H]2C(=O)O[C@H](COc3ccc(C(C)(C)C)cc3)CN2[C@@H]1c1ccc(Br)cc1,0.179,-0.145,-0.281,1,0.101,-0.139,-0.0548,0.0051,0.303,1.15
Cc1cc2c(nc1C)CCCCN2CC(C)ON=C[C@@H](C)[C@H](OCc1ccccc1)C(C)C (stereo not given in full),-0.683,-3.07,-0.684,-1.4,-0.987,-0.224,-0.214,-0.415,-1.16,-0.916
C[C@@H](c1ccccc1)N1C(=O)[C@H]2[C@H]3[C@H](O)[C@H](O)CC(=O)[C@H]3CC[C@H]2C1=O,0.295,-0.127,0.461,0.364,-0.255,-0.154,-0.206,-0.026,-0.0326,-0.0931
CC(C)=CCCC(C)=CCON=C1C[C@@H](O)[C@@H](O)[C@@H]2[C@@H]3C(=O)N(C[C@@H]4CCCO4)C(=O)[C@@H]3CC[C@H]12,1.11,-0.0626,0.957,0.0209,0.228,-0.0783,0.0952,-0.278,0.986,1.15
COC(=O)[C@H]1[C@@H](O)[C@@]2(O)c3ccccc3O[C@@]2(c2ccccc2)[C@@H]1c1ccccc1,-0.673,-0.1,0.401,-0.449,-0.336,-0.156,0.0815,-0.136,0.096,-0.516
CO[C@H]1COC(=O)[C@@H](C)COC(=O)[C@H](COCc2ccccc2)NC(=O)CC=C[C@H]1C,-1.39,-0.292,1.23,-3.3,-3.53,-0.247,0.0062,0.0139,-0.526,-0.445
CC[C@@H](c1ccccc1)n1c(=O)n2n(c1=O)[C@H]1[C@H](O)[C@@H]3O[C@@H]3C(=O)[C@H]1CC2,0.225,-4.01,0.497,-0.202,-0.246,-0.101,-0.0474,-0.209,-0.113,0.414
C=CC[C@@H]1C=C[C@H](ON=C(C)CCC(=O)OC[C@H]2O[C@H](C#Cc3ccccc3)C=C[C@@H]2Oc2ccc(C)cc2)[C@@H](CO)O1,1.42,0.568,0.605,0.759,0.188,-0.0236,0.0639,-0.0463,0.728,0.742
O=C1CCCC=C1C(O)CCOC(c1ccccc1)(c1ccccc1)c1ccccc1 (stereo not given),-1,-3.22,0.13,-0.428,-0.131,-0.0161,-0.366,0.0195,-0.462,-0.28
O=C(NN=C1C[C@@H](O)[C@@H](O)[C@@H]2[C@@H]3C(=O)N(C4CCCCC4)C(=O)[C@@H]3CC[C@H]12)OCc1ccccc1,-0.342,-2.03,0.393,-0.202,0.454,-0.0051,-0.542,0.0014,0.26,0.273
CCN1C(=O)[C@H]2[C@H]3[C@H](O)[C@H](O)CC(=O)[C@@H]3CC[C@H]2C1=O,0.869,0.105,0.685,0.0536,-0.493,-0.192,-0.138,-0.237,0.467,0.488

Structure (SMILES),composite z-score [1],z-score [2],composite z-score [3],composite z-score [4],composite z-score [5],composite z-score [6],composite z-score [7],composite z-score [8],composite z-score [9],composite z-score [10]
Cc1ccc(S(=O)(=O)N[C@@H]2COC(=O)[C@@H](C)COC(=O)CC=C[C@H]2C)cc1,-0.534,0.264,0.449,-0.0682,-0.523,-0.0222,-0.157,-0.0489,0.216,0.293
C[C@@H](c1ccccc1)N1C(=O)[C@H]2[C@H]3[C@H](O)[C@H](O)CC(=NOCc4ccccc4)[C@H]3CC[C@H]2C1=O,1.43,0.547,0.491,0.209,-0.298,-0.0635,-0.0626,-0.425,0.826,0.571
CCCNC(=O)OC[C@H]1O[C@H](CCON=C(C)CCC(=O)OC[C@H]2O[C@H](c3ccccc3)C=C[C@@H]2Oc2ccc(OC)cc2)C=C[C@@H]1Oc1ccc(OC)cc1,-0.996,-1.17,-0.126,-0.449,-0.678,-0.0685,-0.138,-0.0039,0.23,-0.183
C[C@@H]1C=CCC(=O)OC[C@H]2O[C@@H](C=C[C@@H]2O)[C@H](C)C=CCC(=O)OC1,-1.9,-0.362,1.59,-1.35,-2.47,-0.359,-0.0626,-0.285,0.113,0.981
CCOC(=O)[C@H](CC(C)C)NC(=O)CCC1CC(OC(=O)NCc2cccc3ccccc23)CC2(CCCC(COC(=O)NCCC(C)C)O2)O1 (stereo not given in full),0.15,0.502,0.443,0.18,-0.703,-0.0529,-0.182,-0.32,0.165,0.503
C#CCCCON=C1C[C@@H](O)[C@@H](O)[C@@H]2[C@@H]3C(=O)N(c4ccc(F)cc4F)C(=O)[C@@H]3CC[C@H]12,0.299,0.0534,0.358,-0.353,-0.693,-0.006,-0.0533,-0.21,-0.0188,0.239
CC(C)(C)N1C(=O)[C@H]2[C@H]3[C@H](O)[C@H](O)CC(=NOCc4ccccc4)[C@H]3CC[C@H]2C1=O,-0.397,0.561,-0.0786,0.157,-0.272,-0.0125,-0.154,0.299,0.185,1.28
CCOC(=O)[C@H](Cc1ccccc1)NC(=O)CCC1CC(OC(=O)NCCc2ccc(F)cc2)CC2(CCCC(COC(=O)NCc3ccccc3)O2)O1 (stereo not given in full),1.29,-0.929,0.829,0.774,-0.129,-0.157,1.15,-0.118,0.601,0.154
COC(=O)[C@H](C)NC(=O)CCC1CC(OC(=O)NCCc2ccc(F)cc2)CC2(CCCC(COC(=O)NCCC(C)C)O2)O1 (stereo not given in full),0.466,0.839,0.482,0.0458,-0.233,-0.119,0.0483,-0.254,0.189,1.07
CCOC(=O)[C@H](CC(C)C)NC(=O)CCC1CC(OC(=O)NCCc2ccc(F)cc2)CC2(CCCC(COC(=O)NCCC(C)C)O2)O1 (stereo not given in full),0.48,0.314,0.344,0.586,-0.216,-0.0383,-0.0733,-0.108,-0.0671,1.21
COC(=O)CC=C[C@@H](C)[C@H](OCc1cccc(-c2ccccc2)c1)C1CCCCC1,-0.533,1.04,0.134,-0.532,0.472,-0.12,-0.0694,-0.168,0.14,1.9
COC(=O)CC=C[C@@H](C)[C@@H](C=NOC[C@@H](O)[C@H]1O[C@@H]2OC(C)(C)O[C@@H]2[C@H]1O)NS(=O)(=O)c1ccc(C)cc1,0.496,-0.499,0.417,0.0636,-0.627,-0.0882,-0.715,0.0416,0.167,0.101
CC(=O)OC[C@H]1OC(ON=CC[C@@H]2C=C[C@H](OC(C)=O)[C@@H](COC(C)=O)O2)[C@H](OC(C)=O)[C@@H](OC(C)=O)[C@@H]1OC(C)=O (stereo not given in full),0.781,-0.3,0.624,-0.0804,-0.819,-0.0957,-0.154,-0.144,-0.0191,-0.461
CCOC(=O)[C@H](CC(C)C)NC(=O)CCC1CC(OC(=O)NCc2ccc3c(c2)OCO3)CC2(CCCC(COC(=O)NCc3cccc(C(F)(F)F)c3)O2)O1 (stereo not given in full),0.323,-1.44,0.227,0.0753,-0.259,-0.148,-0.138,-0.316,-0.0298,0.111
CO[C@@H]1COC(=O)CC=C[C@@H](C)[C@H](OC)COC(=O)[C@@H](C)COC(=O)CC=C[C@H]1C,-0.82,0.0811,0.889,-0.618,-1.59,-0.237,-0.0553,-0.284,0.263,-0.864
COC(=O)[C@H](C)NC(=O)CCC1CC(OC(=O)NCc2ccc3c(c2)OCO3)CC2(CCCC(COC(=O)NCc3cccc(C(F)(F)F)c3)O2)O1 (stereo not given in full),0.817,-1.79,1.11,0.601,-0.311,-0.113,0.0756,0.33,0.794,0.446
